CYP2C19 inhib = blockers of cytochrome P450 2C19 activity – biochemical, luminescence, ADME assay, primary screen | P33261 | inhibition, % at 5 µM | CYP2C19 Supersomes, luciferin-H EGE luminescence, 30 min | hit rate 21% among 96,000;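 active = CYP2C19 inhibition above a set limit at 5 µM in the primary screen, cut at about 50% in these data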
Target sequence (P33261 whole entry, looked up): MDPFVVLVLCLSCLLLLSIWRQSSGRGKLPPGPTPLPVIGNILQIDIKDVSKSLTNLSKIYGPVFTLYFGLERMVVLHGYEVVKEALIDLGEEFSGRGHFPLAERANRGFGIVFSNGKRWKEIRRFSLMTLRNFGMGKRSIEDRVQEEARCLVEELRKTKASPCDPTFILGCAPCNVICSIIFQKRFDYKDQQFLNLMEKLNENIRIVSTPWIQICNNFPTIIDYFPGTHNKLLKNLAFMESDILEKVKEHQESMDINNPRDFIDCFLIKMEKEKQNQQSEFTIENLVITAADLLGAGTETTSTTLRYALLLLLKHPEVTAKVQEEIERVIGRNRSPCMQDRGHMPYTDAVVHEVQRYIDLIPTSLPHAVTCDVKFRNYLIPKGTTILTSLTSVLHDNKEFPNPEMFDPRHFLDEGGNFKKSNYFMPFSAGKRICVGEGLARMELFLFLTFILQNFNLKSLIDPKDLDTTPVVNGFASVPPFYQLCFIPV
CYP2C9 activ = human CYP2C9 activators, primary screen, biochemical, luminescence; AID 1024, 2008; recombinant CYP2C9, luciferin-H conversion; stronger effect = higher value; factor 1 = untreated enzyme, 0 = blocked; activation factor at 5 µM; hit rate 1.4% among 96,000; Cytochrome P450 2C9 (Homo sapiens), P11712;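 active = activation factor of 2 or more for CYP2C9 at a 5 µM dose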
CYP2C9 inh = blockers of cytochrome P450 2C9 activity – biochemical, luminescence, ADME assay, primary screen. CYP2C9 Supersomes, luciferin-H conversion. hit rate 20% among 96,000. P11712. inhibition, % at 5 µM;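 active = blocking of liver enzyme CYP2C9 beyond about 50% at 5 µM, limit read from the data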
CYP2C19 activ = human CYP2C19 activators, primary screen, biochemical, luminescence | recombinant CYP2C19, luciferin-H EGE luminescence; stronger effect = higher value; 0 = fully inhibited enzyme, 1 = untreated enzyme | 96,000 tested, under 10 active | activation factor at 5 µM | Cytochrome P450 2C19 (Homo sapiens), P33261;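 active = activation factor of at least 2 at 5 µM in the primary screen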
Large screens that a line does not name were inactive. Only some compounds are listed: those with a hit (about 31% of all), similar ones and a draw of the others.

COc1cccc(/C=N/n2nnc3c(cnn3-c3ccccc3)c2=O)c1	none
COc1ccc([N+](=O)[O-])cc1COc1cc(C)cc2oc(=O)cc(-c3ccccc3)c12	CYP2C19 inhib 75, CYP2C9 inh 92
CCn1c(SCC(=O)Nc2ccccc2C(=O)OC)nnc1-c1ccoc1C	CYP2C19 inhib 94.5
CCOc1ccc(-n2cc(C(=O)Nc3cccc(Cl)c3)c3cc(OC)c(OC)cc3c2=O)cc1	CYP2C9 inh 59
O=C(CCc1ccc(S(=O)(=O)NC2CCCCC2)cc1)NCc1ccc(Cl)cc1	none
FC(F)(F)c1cccc(Cn2nnnc2-c2cc(Cl)cc(Cl)c2)c1	CYP2C19 inhib 89, CYP2C9 inh 62
COC(=O)c1cn(N(C)c2ncc(C(F)(F)F)cc2Cl)c(=O)c2ccccc12	CYP2C19 inhib 98, CYP2C9 inh 100
COc1ccc(CNC(=O)c2ccc(CN3CCOCC3)cc2)cc1	none
O=C(CSc1ncn[nH]1)N1CCN(S(=O)(=O)c2ccccc2)CC1	none
N#CC1=C(N)Oc2n[nH]c(-c3ccc(F)cc3)c2C1c1ccncc1 (configuration not stated)	CYP2C9 inh 69
Cc1csc(NC(=O)c2nc(-c3ccccc3)n(-c3ccccc3)n2)n1	CYP2C9 inh 75.3
Cc1cccc(S(=O)(=O)NCCC(=O)OC(C)C(=O)NC(=O)NC2CCCCC2)c1 (configuration not stated)	CYP2C9 inh 56.3
Cc1ccc2c(c1)cc(CN(Cc1ccc3c(c1)OCO3)S(=O)(=O)c1ccccc1)c1nnnn12	CYP2C19 inhib 79.6, CYP2C9 inh 68.9
CCN(CC)c1ccc(NC(=O)CN2CCN(c3ccccc3F)CC2)cc1	CYP2C19 inhib 55
CCC(=O)Nc1cccc(-c2cnc3ccccc3n2)c1	CYP2C19 inhib 50.6
Cc1ccc(C(=O)NCCc2csc(C)n2)cc1	CYP2C9 inh 53.2
COC(=O)NCc1cccc(CNC(=O)OC)c1	none
COc1ccc(OC)c(S(=O)(=O)N2CCC(C(=O)Nc3cc(C)ccc3C)CC2)c1	none
c1ccc(-c2nnc(CN3CCC4(CC3)OCCO4)o2)cc1	CYP2C19 inhib 53.0
Cc1ccccc1-c1nc(CN2CCC(C(=O)O)CC2)c(C)o1	none
COCCn1nnnc1CN1C2CCCC1CC(NC(C)=O)C2 (configuration not stated)	none
O=C(COC(=O)CCNS(=O)(=O)c1cccc(C(F)(F)F)c1)NC(=O)NC1CCCCC1	CYP2C19 inhib 69.3, CYP2C9 inh 78.9
O=C(CCn1c(=S)[nH]c2ccccc2c1=O)NCCCN1CCOCC1	none
Cc1nonc1NC(=O)CSc1nc2cc(Cl)ccc2c2c1CCCC2	none
O=S(=O)(c1ccccc1)c1nc(-c2ccco2)oc1NCCCn1ccnc1	CYP2C19 inhib 100.1, CYP2C9 inh 99.1
O=C(Cc1ccccc1[N+](=O)[O-])NCc1ccccc1Cl	CYP2C9 activ 2.4
Cc1ccc(C(=O)NNc2cc(N3CCCC3)nc(N3CCCC3)n2)cc1	none
COc1cccc(-c2nc(-c3ccccn3)no2)c1OC	CYP2C19 inhib 90
Cc1ccc(-c2cc(-c3ccccc3)c3c(N)c(S(C)(=O)=O)sc3n2)cc1	CYP2C9 inh 58
O=C(Nc1cccnc1)c1cccc(S(=O)(=O)N2CCOCC2)c1	none
Cc1cccc(NC(=O)N2CCC(NC(=O)c3ccccc3C)CC2)c1	none
CCOC(=O)c1cnn(CCOC(=O)c2cccs2)c1NC(=O)c1cccs1	CYP2C19 inhib 75, CYP2C9 inh 86
COc1ccc(N=CC2=C(O)c3ccccc3C2=O)c(OC)c1	CYP2C19 inhib 77.7
CC(Oc1ccccc1)c1ccnn1S(C)(=O)=O (configuration not stated)	none
O=C(CSCc1ccc(Cl)cc1)NCC1CCCO1 (configuration not stated)	none
COc1ccccc1OCc1ccc(C(=O)Nc2ccncc2)o1	CYP2C19 inhib 100, CYP2C9 inh 98
CN(C)CC(=O)Nc1cc(C(F)(F)F)ccc1Cl	CYP2C9 activ 2.2
O=C(NCCc1nc2ccccc2[nH]1)Nc1ccccc1	none
CCN(CC)S(=O)(=O)c1ccc2oc(SCC(=O)NCc3ccccc3)nc2c1	CYP2C19 inhib 97, CYP2C9 inh 90
O=C(c1cccn2c(=O)c3ccccc3nc12)N1CCN(c2ccccn2)CC1	CYP2C9 inh 59
O=C(NCc1ccco1)C(c1cccnc1)N(C(=O)Cn1nnc2ccccc21)c1ccccc1 (configuration not stated)	CYP2C19 inhib 51.2
Cc1ccc(N(C)S(=O)(=O)c2cccc(C(=O)NC3=NCCS3)c2)cc1	CYP2C9 inh 69
CCNc1nc(Oc2ccc(=O)[nH]n2)nc(N2CCOCC2)n1	none
Cc1cccc(C(=O)NC2CC3CCCC(C2)N3S(=O)(=O)c2ccccc2)c1 (configuration not stated)	CYP2C19 inhib 97.1, CYP2C9 inh 91.1
Cc1cc(C)c(S(=O)(=O)c2ccccc2C)c(N(C)C)n1	none
CCN(CC)CCNC(=O)c1c(C)oc2cc(Br)c(OC)cc12	none
O=C(NNC(=O)c1ccc(SCC2CCCO2)c([N+](=O)[O-])c1)c1ccc(Cl)c([N+](=O)[O-])c1 (configuration not stated)	CYP2C9 inh 73.6
COc1ccc(N2C(=O)c3ccccc3NC23CCCCC3)cc1	CYP2C9 inh 63.5
O=c1c2ccccc2nc(N2CCN(c3ccccc3)CC2)n1Cc1ccccc1	CYP2C9 inh 71
CN(C(=O)CSc1nc(-c2ccccc2)cs1)C1CCS(=O)(=O)C1 (configuration not stated)	CYP2C19 inhib 60, CYP2C9 activ 4
CN(C)c1ncc(S(=O)(=O)c2ccc(Cl)cc2)c(-c2ccccc2)n1	CYP2C19 inhib 97, CYP2C9 inh 60
CCOC(=O)C1=C(C)NC(=O)NC1c1ccc(Br)s1 (configuration not stated)	CYP2C19 inhib 78
CSCC[C@H](NC(=O)c1nn(C)c(=O)c2ccccc12)c1nc2ccccc2[nH]1	CYP2C9 inh 94.2
Cc1ccc(C(=O)c2c[nH]c(C(=O)NCc3cccnc3)c2)cc1	none
CCOc1ccccc1Nc1nc(N)nc(CN(C)C2CCCCC2)n1	none
CCCC1=C(C(=O)OCC)C(c2cc(Cl)cc(OC)c2OCC(=O)OCC)NC(=O)N1 (configuration not stated)	CYP2C9 inh 87.5
Cc1ccc(C(C(=O)NC2CCCC2)N2CCCCC2)cc1 (configuration not stated)	none
CCOc1ccc(C2/C(=C(/O)c3ccc(Cl)cc3)C(=O)C(=O)N2CCCN(C)C)cc1OC (configuration not stated)	none
CN(Cc1ccccc1)Cc1c[nH]c2ccccc12	CYP2C19 inhib 87.6
Cc1ccc(-c2csc(N(CCCN3CCOCC3)C(=O)c3ccco3)n2)cc1	CYP2C19 inhib 87, CYP2C9 inh 92
CCc1c(O)nc(SCc2ccccc2)n(C(C)CC)c1=O (configuration not stated)	none
CC(C)c1ccc(NC(=O)CSc2nnc(-c3ccccn3)n2C)cc1	none
Nc1nc2n(n1)C(c1cccs1)CC(c1ccc(Br)cc1)N2 (configuration not stated)	CYP2C19 inhib 66
CCC1(c2ccc(F)cc2)NC(=O)N(CC(=O)N2CCOCC2)C1=O (configuration not stated)	none
CCCCC(c1nnnn1C1CCCC1)N1CCN(C2CCCC2)CC1 (configuration not stated)	none
Cc1cccc2cc(CN(CCCO)C(=O)Nc3ccccc3Cl)c(=O)[nH]c12	none
Cc1ccc(C)c(Oc2nnnn2-c2ccccc2)c1	CYP2C19 inhib 93
CC(C)(C)NC(=O)COC(=O)/C=C/c1ccccc1[N+](=O)[O-]	none

From PubChem
